Compound activity (PubChem BioAssay)
CYP2C9 inh: blockers of cytochrome P450 2C9 activity – biochemical, luminescence, ADME assay, primary screen. AID 777, 2007. CYP2C9 Supersomes, luciferin-H conversion. inhibition, % at 5 µM. 96,000 tested, 20% active. P11712;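 active = blocking of liver enzyme CYP2C9 beyond about 50% at 5 µM, limit read from the data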
Target sequence (P11712 whole entry, looked up): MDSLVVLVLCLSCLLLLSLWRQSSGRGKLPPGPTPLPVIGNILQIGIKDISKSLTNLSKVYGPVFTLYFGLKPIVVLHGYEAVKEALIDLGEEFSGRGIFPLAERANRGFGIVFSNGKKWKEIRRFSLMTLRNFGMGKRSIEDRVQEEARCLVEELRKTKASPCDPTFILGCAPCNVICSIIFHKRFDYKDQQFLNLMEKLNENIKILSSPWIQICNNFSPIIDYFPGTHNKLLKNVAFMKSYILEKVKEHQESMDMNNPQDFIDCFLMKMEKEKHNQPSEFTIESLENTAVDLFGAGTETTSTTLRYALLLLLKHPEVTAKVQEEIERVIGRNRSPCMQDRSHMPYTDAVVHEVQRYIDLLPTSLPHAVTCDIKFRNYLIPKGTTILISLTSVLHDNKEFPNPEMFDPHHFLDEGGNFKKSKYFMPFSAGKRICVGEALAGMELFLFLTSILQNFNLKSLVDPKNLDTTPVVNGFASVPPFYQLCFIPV
CYP2C9 act: human CYP2C9 activators, primary screen, biochemical, luminescence. recombinant CYP2C9, luciferin-H conversion; active compounds read high; factor 1 = untreated enzyme, 0 = blocked. activation factor at 5 µM. 96,000 tested, 1.4% active;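 active = activation factor of 2 or more for CYP2C9 at a 5 µM dose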;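 also: 0 = sulfaphenazole-blocked wells and 1 = vehicle-only wells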
CYP2C19 activ: human CYP2C19 activators, primary screen, biochemical, luminescence | recombinant CYP2C19, luciferin-H EGE luminescence; active compounds read high; 0 = fully inhibited enzyme, 1 = untreated enzyme | activation factor at 5 µM | 96,000 tested, under 10 active | AID 1025, 2008 | Cytochrome P450 2C19 (Homo sapiens), P33261;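 active = activation factor of at least 2 at 5 µM in the primary screen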;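 also: 0 = wells with 2.5 mM tranylcypromine and 1 = vehicle-only wells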
CYP2C19 inh: blockers of cytochrome P450 2C19 activity – biochemical, luminescence, ADME assay, primary screen | P33261 | AID 778, 2007 | inhibition, % at 5 µM | CYP2C19 Supersomes, luciferin-H EGE luminescence, 30 min | 96,000 tested, 21% active;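 active = CYP2C19 inhibition above a set limit at 5 µM in the primary screen, cut at about 50% in these data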;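 also: plate controls were negative control wells for no effect and 2.5 mM tranylcypromine positive control for full effect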
Pyk2 oligo antag: antagonists of Pyk2 self-association, primary screen, Q293 cells, FERM NanoBiT luminescence, HTS; Protein-tyrosine kinase 2-beta (Homo sapiens), Q14289; active compounds read low; z-score (the deposit names both 25 µM and 10 µM); 99,000 tested, 0.83% active; AID 1347419, 2020;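 active = Z-score of -3 or lower, scaled per plate to the spread of control and sample wells; inactive = z-score above -3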;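 also: negative z-score means lost luminescence so less FERM oligomerization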
Cav3 T inh: Cav3.2 calcium influx blockers – cell-based, Fluo-4 calcium fluorescence, FDSS, MLSMR library, primary screen. Voltage-dependent T-type calcium channel subunit alpha-1H (Homo sapiens), O95180. Cav3.2-expressing cells; active compounds read low. B-score at 10 µM. 100,000 tested, 4% active. AID 449739, 2010;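 active = single-dose well whose peak fluorescence ratio is a statistical outlier from its plate by either plate-standardised score or position-corrected B-score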
* = called active by the depositor; nt = not tested or not shown. Hits are enriched below; roughly 27% of the tested compounds scored in any of these assays.

SMILES	CYP2C9 inh	CYP2C9 act	CYP2C19 activ	CYP2C19 inh	Pyk2 oligo antag	Cav3 T inh
Cc1nnc(SCc2ccccc2)nc1/C=C/NOCc1ccc(Cl)cc1Cl	88*	0.1	0.2	79*	1.3	-0.022
CCOC(=O)c1cnn(-c2nc3c(C)cccc3s2)c1C(F)(F)F	36	0.6	0.7	32	0.81	-0.22
COc1ccc(/C(C#N)=C/c2c(-c3ccc(Cl)cc3)nc3c(C)cccn23)cc1	57*	0.4	0.5	52*	-0.47	-5.8*
Cc1ccc(S(=O)(=O)N(CC(=O)N/N=C/c2cccc(Cl)c2)c2cccc3cccnc23)cc1	1	1	1	-4	0.41	nt
COC(=O)c1cccnc1NC(=S)NNC(=O)c1ccncc1	25	0.7	0.2	84*	0.75	0.047
COc1ccc(-c2cnn(-c3ccccc3)c2N)cc1OC	-120	2.2*	0.7	30	-0.38	0.72
O=C(CC1Oc2ccccc2NC1=O)NCCCN1CCN(C2CCCCC2)CC1 (configuration not stated)	nt	nt	nt	nt	nt	0.52
O=C(O)CNC1=NCCC1	-15	1.1	1.2	-20	nt	nt
Cc1nn(-c2ccccc2)c2[nH]c(=O)c(CNc3ccc4c(c3)OCCO4)cc12	61*	0.4	0.8	21	-1.6	0.64
CC1CCN(C(C(=O)Nc2ccc3c(c2)OCO3)c2ccccc2)CC1 (configuration not stated)	84*	0.2	0.3	73*	nt	nt
O=C(NCCc1ccccc1)C(=O)NN=C1CCCC1	-2	1	1.1	-7	1.4	nt
CC(C)c1ccc(S(=O)(=O)N2CCN(CCC(=O)Nc3ccc(N(C)C)cc3)CC2)cc1	48	0.5	0.8	24	-0.56	-0.79
Cn1c2c(c3ccccc31)CC/C2=N\O	17	0.8	0.2	79*	1.1	1.6
Cc1ccc(C)c(S(=O)(=O)NC(C)C(=O)Nc2ccc(-c3nc4ccccc4s3)cc2)c1 (configuration not stated)	4	1	1	0	-0.39	0.55
O=C1OCCC1Sc1nc2ccccc2n1-c1ccccc1 (configuration not stated)	66*	0.3	0.3	69*	0.61	0.88
Cn1nc([N+](=O)[O-])nc1Sc1nnc(-c2ccccc2)o1	52*	0.5	0.8	19	-0.09	0.18
COc1ccc2[nH]c(=O)c(CN(Cc3cccs3)S(=O)(=O)c3c(C)ccc4nsnc34)cc2c1	30	0.7	0.6	36	-2.5	-2.6
CC[C@H](C)[C@@H](C(=O)N1CCNCC1)n1cc([C@@H](N)CC(C)C)nn1	nt	nt	nt	nt	nt	1.1
COc1ccccc1CNC(=O)CCS(=O)(=O)c1ccc2c(c1)CCCN2C(C)=O	-20	1.2	1	4	-0.18	0.3
COc1cccc(Nc2nc(-c3sc(NC(=O)c4ccco4)nc3C)cs2)c1	72*	0.3	0.5	47	nt	0.69
CC(NC(=O)Nc1ccc(Cl)cc1)C(c1cccs1)N1CCOCC1 (configuration not stated)	49	0.5	0.3	68*	nt	-1.7
COc1cc(-c2nnc3sc(Cc4ccccc4)nn23)cc(OC)c1OC	52*	0.5	0.6	43	-1.2	0.42
CCOC(=O)c1[nH]nc2c1C(=O)N(Cc1ccccc1)C2=O	20	0.8	0.7	34	-0.05	1.2
OCCCn1c(C2CCCN2c2nc(-c3ccc(F)cc3)cs2)nc2cc(C(F)(F)F)ccc21 (configuration not stated)	nt	nt	nt	nt	nt	-1.6
Cc1cccc(N(CC(=O)NC2CCCC2)C(=O)c2c(C)noc2C)c1	28	0.7	0.9	9	0.46	0.86
SMILES	CYP2C9 inh	CYP2C9 act	CYP2C19 activ	CYP2C19 inh	Pyk2 oligo antag	Cav3 T inh
CN(c1ccccc1)S(=O)(=O)c1cccc(C(=O)N2CCN(c3ccccn3)CC2)c1	88*	0.1	0.2	79*	2	-2.2
COCCNC(=O)CSc1nc(-c2ccc(OC)c(OC)c2)cc(C(F)(F)F)n1	60*	0.4	0.6	36	-0.33	0.21
CSc1nc(C)cc(SCCO)n1	-20	1.2	0.9	5	0.51	-0.011
O=C1CCSc2ccc(Cl)cc2N1Cc1ccc(Cl)cc1	24	0.8	0.8	20	-1.1	-4.5
COc1cc(NC(=S)NCc2ccco2)cc(OC)c1	10	0.9	0.3	67*	-0.45	0.1
O=c1c2ccccc2nnn1CSc1nnc(-c2cccnc2)n1-c1ccccc1F	2	1	0.2	75*	-0.03	2.1
Cc1ccc(-c2cc(-c3ccccc3[N+](=O)[O-])[nH]n2)c(O)c1	78*	0.2	0.5	47	-1.6	nt
Cc1nn(-c2ccccc2)c(Cl)c1/C=C(\CC(=O)O)c1nc2ccccc2s1	74*	0.3	0.8	19	-0.37	-0.74
COc1ccc(Cl)cc1C(=O)NNC(=S)NC(=O)c1cc(-c2ccc(Cl)cc2)nc2ccccc12	nt	nt	nt	nt	-0.45	-6.6*
CC1(C)CC(=O)C(Sc2ccccc2[N+](=O)[O-])=C(O)C1	nt	nt	nt	nt	-0.21	nt
FC(F)(F)c1nc2ccccc2n2c(-c3ccc(Cl)cc3Cl)nnc12	3	1	0.7	26	-0.02	-0.31
COc1ccc(CCNC(=O)NC2CCCCC2)cc1	nt	nt	nt	nt	-0.46	0.15
CC(=O)NS(=O)(=O)c1ccc(NC(=O)c2ccc(Br)o2)cc1	-11	1.1	1	-2	1.6	0.021
Cn1c(=O)c2c3c(sc2n2c(SCc4ccc5c(c4)OCO5)nnc12)COC(C)(C)C3	19	0.8	1	-4	nt	nt
O=C1c2ccccc2C(=O)N1CCOCCN1C(=O)c2ccccc2C1=O	-5	1.1	1	3	1.2	-0.041
COc1ccc(CC(=O)OCC(=O)Nc2ncc(Cl)cc2Cl)cc1	53*	0.5	0.4	64*	0.49	nt
